Test [1] addresses Calcium and integrin-binding protein 1 (Homo sapiens) (UniProt Q99828). Kind of test: Primary qHTS for Identification of Calcium Integrin Binding Protein 1 (CIB1) Competitor (AID 1508620). Also: top concentration of the series differs between compounds. The note with it: CIB1-GST / FITC-alphaIIb peptide fluorescence polarization; series mostly up to 57.7 µM. The method, boiled down:
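CIB1-GST (1 uM final) and compound incubated 15 min at room temperature before adding FITC-alphaIIb peptide tracer (100 nM final). Competition for binding read by fluorescence polarization (ex 480, em 540) after another 15 min at room temperature.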
(In general: In qHTS, concentration-response curves come from the screen itself.)

Test [2] shares this target. Put plainly: Confirmatory qHTS for Identification of Calcium Integrin Binding Protein 1 (CIB1) Competitor (AID 1508617). Also: nearly all actives have a fitted effect of over 65% in size. Also: potency is read from the fitted curve at half-maximal effect. The note with it: CIB1 binding competition assay, biochemical qHTS; series mostly up to 114 µM. The method, boiled down: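 Compounds at up to 114 uM final met 1 uM GST-tagged CIB1 for 15 min at room temperature (HEPES pH 7.4, 5 mM CaCl2). FITC-labelled alphaIIb peptide, 100 nM, added; polarization read after 15 min more.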

The nature of test [3]: Primary qHTS for small molecule stabilizers of the endoplasmic reticulum resident proteome: Secreted ER Calcium Modulated Protein (SERCaMP) assay (AID 1508630). To be noted: SH-SY5Y GLuc-SERCaMP (Gaussia luciferase released on ER calcium loss) secretion, thapsigargin, luminescence; series mostly up to 38.4 µM. The method, boiled down: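 GLuc-SERCaMP-expressing SH-SY5Y cells, pretreated 16 h with compound, are challenged with thapsigargin to empty ER calcium stores; after 4 h, coelenterazine is added directly to the medium and luminescence is imaged.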

Test [4] has as its target Cytochrome P450 2D6 (Homo sapiens) (UniProt P10635). Put plainly: Cytochrome P450 family 2 subfamily D member 6 (CYP2D6) small molecule antagonists: luciferase biochemical (cell-free) qHTS assay (AID 1645840; active = well fitted curve in the direction sought with a large enough effect in the repeat runs; an effect the other way counts as inactive or inconclusive; also: nearly all actives have a fitted effect of over 55% in size). To be noted: P450-Glo CYP2D6 enzyme, luciferin luminescence, 1 h; series mostly up to 57.4 µM. In outline:
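P450-Glo luminescent screen: recombinant CYP2D6 enzyme–proluciferin substrate mix preincubated with compound 10 min at room temperature, then NADPH regeneration added for 1 h at room temperature. Detection reagent added for 20 min; luciferin light read as relative luminescence units.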

The target in test [5] is Cytochrome P450 2C9 (Homo sapiens) (UniProt P11712). Kind of test: Cytochrome P450 family 2 subfamily C member 9 (CYP2C9) small molecule antagonists: luciferase biochemical (cell-free) qHTS assay (AID 1645842; active = well fitted curve in the direction sought with a large enough effect in the repeat runs; an effect the other way counts as inactive or inconclusive; also: potency is read from the fitted curve at half-maximal effect; nearly all actives have a fitted effect of over 55% in size). To be noted: P450-Glo CYP2C9 enzyme assay, luciferin luminescence; series mostly up to 57.4 µM. In outline: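 Luminescence, after 20 min with luciferin detection reagent, reflected CYP2C9 turnover during a 1 h NADPH-driven reaction at 37C. Enzyme-substrate mix contained 0.4% bovine serum albumin and was preincubated with compound 10 min at room temperature.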

The nature of test [6]: Primary qHTS for inhibitors of nuclear receptor binding SET domain protein 2 (NSD2) in an isogenic RCH-ACV NSD2 p.E1099K mutant (9B) (AID 1645876). Also: potency is read from the fitted curve at half-maximal effect; nearly all actives have a fitted effect of over 70% in size. To be noted: RCH-ACV NSD2 E1099K (9B) viability, CellTiter-Glo, 72 h; series mostly up to 44.9 µM.
Test [7] is described as follows: Primary qHTS for inhibitors of nuclear receptor binding SET domain protein 2 (NSD2) in an RCH-ACV wild type WT cells (2C) (AID 1645877). Also: potency is read from the fitted curve at half-maximal effect; nearly all actives have a fitted effect of over 70% in size. The note with it: RCH-ACV (leukaemia line) NSD2 WT (2C) viability, CellTiter-Glo, 72 h; series mostly up to 44.9 µM.
Test [8] concerns the target Protein phosphatase 1D (Homo sapiens) (UniProt O15297). Kind of test: RapidFire Mass Spectrometry qHTS Assay for Modulators of WT P53-Induced Phosphatase 1 (WIP1) (AID 1347424).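 Also: amount of dephosphorylated VEPPL-S-QETFS peptide product formed by WIP1.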 To be noted: WIP1 dephosphorylation of phosphopeptide, RapidFire MS; series mostly up to 63 µM. The method, boiled down:
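10 nM WIP1 + cpd, 1 h RT; + 2 uM VEPPL-pS-QETFS, 5 min RT; stop 0.5% formic acid; labelled product standard 1 uM; RapidFire MS. Buffer 50 mM Tris pH 7.5, 30 mM MgCl2, 1 mM TCEP.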

The target is the same in test [9]. Put plainly: Rhodamine-PBP qHTS Assay for Modulators of WT P53-Induced Phosphatase 1 (WIP1) (AID 1347425). The note with it: recombinant WIP1, Rhodamine-PBP phosphate fluorescence, real-time; series mostly up to 57.5 µM. The method, boiled down:
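The read-out is the change in Rhodamine-PBP fluorescence (f1 - f0, ex 525/em 598 nm) as Pi is released, read each minute for 11 min. Final reaction: 5 nM WIP1, 10 uM phosphopeptide VEPPL-pS-QETFS, 10 uM Rh-PBP, 50 mM Tris-HCl pH 7.5, 30 mM MgCl2. Compound was preincubated with enzyme for 1 hour at room temperature.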

A short description of test [10]: Primary qHTS for inhibitors of La Crosse Virus (LACV) - induced cell death in SH-SY5Y cells (AID 1508616).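 Also: top concentration of the series differs between compounds; higher means more rescue of cells from virus-induced death.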 The note with it: SH-SY5Y LACV cytopathicity rescue, ATP luminescence, 6 d; series mostly up to 4.29 µM. In outline: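 Luminescent ATP readout (ATPLite 1step, 5 min room temperature) measured rescue from LACV-induced death after 6 days of infection at 0.01 MOI; normalized to infected DMSO wells and uninfected DMSO wells.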

Test [11] in a line: A High-Content qHTS Against Drug Library for the Identification of Small Molecules that Inhibit DYT1 Early Onset Primary Dystonia-Associated Cell Pathology (AID 1645839; calls by dose curve; also: potency is read from the fitted curve at half-maximal effect). To be noted: HEK293 Flp-In EGFP-delE TorsinA, punctate imaging, 48 h; series mostly up to 46.1 µM. In outline:
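In this high-content image screen, delE TorsinA mislocalization in inducible Flp-In 293 cells is scored as %pathology, with cell count serving as the counterscreen. Compound exposure lasts 48 h under tetracycline induction in reduced-serum medium.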

SMILES strings stand for the structures. “And” between values parts separate entries of the source, which are not always exact repeats. Equal values may be shown once. Inconclusive results are not listed. The source made the active and inactive calls. Unless noted, calls follow the shape of the dose curve; as a rule, active = well fitted curve in the direction sought with a large enough effect; inconclusive = small, poorly fitted or top-dose-only effect, or another doubt; inactive = no such curve, though single readings can be large; an effect the other way counts as inactive or inconclusive.

Drawing on PubChem BioAssay (NCATS), this text covers outcome and Potency for 9 compounds.

Sequence of Calcium and integrin-binding protein 1 (Homo sapiens) (Q99828 whole entry, looked up): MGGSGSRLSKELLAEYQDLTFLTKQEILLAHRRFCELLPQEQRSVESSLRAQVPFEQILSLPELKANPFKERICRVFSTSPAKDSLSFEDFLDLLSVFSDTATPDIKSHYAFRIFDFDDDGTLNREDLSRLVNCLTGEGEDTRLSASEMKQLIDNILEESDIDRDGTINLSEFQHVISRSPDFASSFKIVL
Sequence of Protein phosphatase 1D (Homo sapiens) (O15297 whole entry, looked up): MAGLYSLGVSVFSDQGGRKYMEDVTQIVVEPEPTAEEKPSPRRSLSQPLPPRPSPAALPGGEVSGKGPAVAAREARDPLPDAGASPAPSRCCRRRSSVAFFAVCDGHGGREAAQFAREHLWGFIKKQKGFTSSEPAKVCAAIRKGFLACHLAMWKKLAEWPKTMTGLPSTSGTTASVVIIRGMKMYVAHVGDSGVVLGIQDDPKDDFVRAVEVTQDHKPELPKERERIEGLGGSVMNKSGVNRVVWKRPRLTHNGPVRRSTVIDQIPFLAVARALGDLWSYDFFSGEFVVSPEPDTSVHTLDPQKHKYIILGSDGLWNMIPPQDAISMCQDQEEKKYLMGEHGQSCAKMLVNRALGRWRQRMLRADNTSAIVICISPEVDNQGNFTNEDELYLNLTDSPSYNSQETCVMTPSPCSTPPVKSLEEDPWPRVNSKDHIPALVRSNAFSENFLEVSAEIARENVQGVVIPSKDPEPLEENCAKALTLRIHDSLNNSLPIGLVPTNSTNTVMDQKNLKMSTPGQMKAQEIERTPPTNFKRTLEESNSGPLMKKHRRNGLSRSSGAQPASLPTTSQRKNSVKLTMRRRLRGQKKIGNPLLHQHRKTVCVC
Sequence of Cytochrome P450 2C9 (Homo sapiens) (P11712 whole entry, looked up): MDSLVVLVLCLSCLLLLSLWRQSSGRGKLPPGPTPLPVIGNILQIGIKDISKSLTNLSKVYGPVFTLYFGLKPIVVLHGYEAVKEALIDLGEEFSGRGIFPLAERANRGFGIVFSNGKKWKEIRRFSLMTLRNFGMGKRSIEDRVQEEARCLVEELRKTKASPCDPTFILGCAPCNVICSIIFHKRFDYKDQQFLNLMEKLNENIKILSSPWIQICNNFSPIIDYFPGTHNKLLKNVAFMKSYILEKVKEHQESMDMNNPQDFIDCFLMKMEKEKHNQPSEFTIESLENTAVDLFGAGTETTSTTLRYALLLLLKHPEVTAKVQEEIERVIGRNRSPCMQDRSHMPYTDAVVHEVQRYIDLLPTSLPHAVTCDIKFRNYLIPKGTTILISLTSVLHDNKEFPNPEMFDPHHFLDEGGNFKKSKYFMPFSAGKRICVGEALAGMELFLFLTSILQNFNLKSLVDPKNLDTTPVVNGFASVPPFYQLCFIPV
Sequence of Cytochrome P450 2D6 (Homo sapiens) (P10635 whole entry, looked up): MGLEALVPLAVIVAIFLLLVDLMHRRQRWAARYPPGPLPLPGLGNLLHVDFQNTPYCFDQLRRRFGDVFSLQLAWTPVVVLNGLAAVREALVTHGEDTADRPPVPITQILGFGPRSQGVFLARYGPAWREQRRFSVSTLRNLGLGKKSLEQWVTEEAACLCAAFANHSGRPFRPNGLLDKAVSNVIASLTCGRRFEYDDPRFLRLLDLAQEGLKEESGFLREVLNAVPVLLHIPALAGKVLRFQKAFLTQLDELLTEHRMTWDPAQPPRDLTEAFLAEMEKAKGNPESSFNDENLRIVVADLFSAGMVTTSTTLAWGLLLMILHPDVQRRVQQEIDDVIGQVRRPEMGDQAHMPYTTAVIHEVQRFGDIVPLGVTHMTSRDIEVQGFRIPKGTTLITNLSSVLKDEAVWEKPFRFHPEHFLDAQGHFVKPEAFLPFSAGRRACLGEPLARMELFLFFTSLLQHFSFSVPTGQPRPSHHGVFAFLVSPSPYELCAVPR

On to `Nc1ccn([C@@H]2O[C@H](CO)[C@H](O)C2(F)F)c(=O)n1`, for which, in test [1], the result was inactive.
With `Cn1cc(-c2[nH]c3cc(NC(=O)[C@H](N)C4CCCCC4)cc4c3c2C=NNC4=O)cn1`, the Potency in test [2] is 50.1 µM (active); in test [5], 9.52 µM (active); in [6] it was 578 nM (active) and 833 nM (active); in test [7], 728 nM (active) and 742 nM (active). For the same compound, the Potency entry in test [3] and in [4] was “inactive” in each case.
Regarding `CCC1=C[C@@H]2CN(C1)Cc1c([nH]c3ccccc13)[C@@](C(=O)OC)(c1cc3c(cc1OC)N(C)[C@@H]1[C@@](O)(C(=O)OC)[C@H](OC(C)=O)[C@]4(CC)C=CCN5CC[C@]31[C@@H]54)C2`, in test [1], the result was inactive.
`CC(=O)Nc1sc2c(c1-c1nc3ccccc3s1)CNC2`: the Potency result in test [2] and in [3] was “inactive” each time. Besides, in test [1], the result was inactive. For the same compound, the Potency in test [6] and in test [7] was 2.9 µM (active) throughout.
With `CC1(C)O[C@@H]2C[C@@H]3[C@H]4C[C@@H](F)C5=CC(=O)C=C[C@]5(C)[C@@]4(F)[C@@H](O)C[C@]3(C)[C@]2(C(=O)CO)O1`, the outcome in test [1] was inactive. The Potency entry in [3] is “inactive”.
On to `COc1cc(=C2C=c3ccccc3=N2)[nH]c1=Cc1[nH]c(C)cc1C`, for which, in test [1], the result was inactive. Also, in test [3], the Potency entry was “inactive”.
For the compound `CCOc1cc2ncc(C#N)c(Nc3ccc(F)c(Cl)c3)c2cc1NC(=O)C=CCN(C)C`, the outcome in [1] was inactive. Also, the Potency result in test [3] was “inactive”.
Take `COC(=O)C1=C(C)NC(C)=C(C(=O)OCCN2CCN(C(c3ccccc3)c3ccccc3)CC2)C1c1cccc([N+](=O)[O-])c1` (centres undefined): the Potency entry in test [8] was “inactive”. The outcome in [9], in [10] and in test [1] was inactive. Moreover, the results for the Potency in test [11], in [5] and in test [7] were 8.91 µM (active), 1.55 µM (active) and 9.34 µM (active), respectively.
`CC(C)(O)CCc1ccc(OCc2cc(-c3cccc(OC(F)F)c3)c3ncccc3c2)cc1`: the Potency entry in test [2] and in test [3] was “inactive” in each case. Also, the Potency in [6] was 20.9 µM (active).
